Measured values published in publication PMC4336329 (PLoS ONE, 2015).
In all, about 310,000 compounds went through this assay and about 14,000 (4.5%) showed an effect of 50% or more. Effects have a minus sign here. The sample as a whole holds a higher share of strong results than the screen did.

These compounds were tested against human ether-à-go-go-related gene (hERG) potassium channel (human, UniProt Q12809) (assay: primary screen, population patch clamp on CHO cells stably expressing hERG; higher = less effect of the substance).
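Note: peak tail current of the secondary pulse compared with the same well before compound.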

Sequence of human ether-à-go-go-related gene (hERG) potassium channel (Q12809 whole entry, looked up): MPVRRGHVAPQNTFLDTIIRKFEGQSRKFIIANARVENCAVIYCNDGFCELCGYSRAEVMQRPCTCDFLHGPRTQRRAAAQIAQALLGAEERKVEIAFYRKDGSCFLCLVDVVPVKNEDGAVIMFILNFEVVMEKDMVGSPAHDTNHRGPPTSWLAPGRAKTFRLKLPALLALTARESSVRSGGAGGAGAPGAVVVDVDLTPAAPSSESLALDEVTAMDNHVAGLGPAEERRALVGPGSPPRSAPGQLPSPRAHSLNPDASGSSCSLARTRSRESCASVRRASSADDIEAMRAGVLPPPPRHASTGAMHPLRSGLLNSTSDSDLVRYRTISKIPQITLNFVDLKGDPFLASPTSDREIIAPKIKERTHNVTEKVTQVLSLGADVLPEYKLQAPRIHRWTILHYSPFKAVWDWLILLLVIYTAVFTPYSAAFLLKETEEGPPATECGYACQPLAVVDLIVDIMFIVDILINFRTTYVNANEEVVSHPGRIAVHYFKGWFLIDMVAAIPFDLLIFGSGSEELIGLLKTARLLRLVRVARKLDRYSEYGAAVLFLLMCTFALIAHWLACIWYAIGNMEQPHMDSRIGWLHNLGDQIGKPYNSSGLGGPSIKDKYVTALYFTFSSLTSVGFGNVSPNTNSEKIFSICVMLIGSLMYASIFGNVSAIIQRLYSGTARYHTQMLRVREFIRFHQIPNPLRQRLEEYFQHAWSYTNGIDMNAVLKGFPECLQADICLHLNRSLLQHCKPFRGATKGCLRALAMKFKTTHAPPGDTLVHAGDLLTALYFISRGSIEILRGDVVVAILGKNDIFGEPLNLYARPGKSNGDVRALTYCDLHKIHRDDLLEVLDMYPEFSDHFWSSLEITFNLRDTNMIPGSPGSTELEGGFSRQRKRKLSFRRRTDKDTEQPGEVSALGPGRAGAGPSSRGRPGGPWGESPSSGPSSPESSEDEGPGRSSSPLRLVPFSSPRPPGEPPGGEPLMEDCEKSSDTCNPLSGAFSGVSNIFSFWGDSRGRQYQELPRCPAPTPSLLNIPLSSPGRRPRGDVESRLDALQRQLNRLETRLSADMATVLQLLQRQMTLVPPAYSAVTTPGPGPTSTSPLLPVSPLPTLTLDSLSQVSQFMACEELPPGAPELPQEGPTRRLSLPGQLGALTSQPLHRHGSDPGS

Structure (SMILES)	hERG current change (%, negative = inhibition) at 10uM [%]
Cc1cc(Cl)nc(Cl)c1C(=O)NC(=O)NCCC(C)C	6.83
COC(=O)[C@H](C)NC(=O)Nc1cc(OC)ccc1OC	-8.76
Cc1cc(C)c2c(CN3CCCCC3C)cc(=O)oc2c1.Cl (centres unmarked)	13.9
COc1ccccc1-n1ccnc1SCC(=O)NC(C)(C)C	13.3
CCOc1ccc(/C=N/NC2=NCCCCC2)cc1	-69.3
O=C(CSc1nnc(NC(=O)c2cccc(F)c2)s1)NC1CCCC1	13.9
Clc1ccc(CN2CCc3c([nH]c4ccccc34)C2)cc1Cl	-28.2
O=S(=O)(N1CCCCC1)N1CCN(c2ccc(F)cc2)CC1	-35.9
O=C(c1cccn2c(=O)c3ccccc3nc12)N1CCN(Cc2ccc3c(c2)OCO3)CC1	-67.7
CCCNC(=O)CN(Cc1ccccc1F)S(=O)(=O)c1ccc(C)cc1	-6.17
Cc1ccc(C)c(NC(=O)COC(=O)Cn2c(C)csc2=O)c1	6.84
CC(C)(C)OC(=O)NCCCCCNC(=O)c1[nH]cnc1C(=O)Nc1ccc(Cl)cc1	-6.26
O=[N+]([O-])c1ccc(SCCc2ccncc2)cc1	-63.7
Cc1ccc(N(CC(=O)NCc2ccccc2)C(=O)CCC(=O)Nc2ccccn2)cc1C	16.4
N#CCC(=O)Nc1ccc(C(=O)OCC(=O)C23CC4CC(CC(C4)C2)C3)cc1	12.7
CC(=O)Nc1ccc(Nc2nnc(-c3ccc(C)c(S(=O)(=O)NCC4CCCO4)c3)c3ccccc23)cc1 (centres unmarked)	-5.1
O=C1OCCC1Sc1nc2ccccc2n1Cc1ccccc1 (centres unmarked)	-46.3
CCOc1ccc(CCNC(=O)CSc2cc(=O)n(C)c3cc(Cl)ccc23)cc1OCC	-3.7
Cc1cc(Cl)ccc1NC(=O)Cn1cncn1	14.3
Cc1ccc(C)c(C(=O)CC2(O)C(=O)N(C)c3ccccc32)c1 (centres unmarked)	8.85
Cc1c(Cl)cnc(NC(=O)COC(=O)c2ccc([N+](=O)[O-])s2)c1Cl	6.06
O=C(Cn1cccc1C(=O)c1ccccc1)NCCCc1ccccc1	-8.33
COc1cccc(-c2nc(CS(=O)(=O)CC(=O)NCCCN3CCc4ccccc4C3)c(C)o2)c1	-71.6
